# Assay results taken from PubChem BioAssay (NCATS).
# Records with an inconclusive call do not appear. A call without a number means that no potency is given here. Unmarked numbers belong to inactive results. Calls of active or inactive are those of the source. Calls come from the whole dose curve; as a rule, active = well fitted cell-killing curve with a large enough effect; inconclusive = small, poorly fitted or top-dose-only effect, or effect the other way; inactive = flat fitted curve, though single readings scatter.
# System: C33A
# Test: Primary qHTS to identify gynecologic anti-cancer compounds using libraries of approved drugs and bioactive compounds (AID 1345084); note: nearly all actives have a fitted effect of over 55% in size
# Settings: Gynecologic cancer cell panel viability, ATPlite luminescence, 48 h; series mostly up to 57.5 µM
# In short: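 Measured: luminescence after ATPlite addition (15 min, RT). Exposure: 48 h, 37 C, 5% CO2.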
Structure (SMILES),Potency,"activity change, negative = cytotoxicity"
CC(=O)C12OC(C)(C)OC1CC1C3CCC4=CC(=O)C=CC4(C)C3(F)C(O)CC12C (centres undefined),inactive,
COC(=O)C1=CO[C@@H](O[C@@H]2O[C@H](CO[C@@H]3O[C@H](COC(=O)/C=C/c4cc(OC)c(O)c(OC)c4)[C@@H](O)[C@H](O)[C@H]3O)[C@@H](O)[C@H](O)[C@H]2O)[C@@H]2C(CO)=CC[C@H]12,inactive,
CC1=C2C3OC(=O)C(C)C3(O)CCC2(C)CCC1O (centres undefined),inactive,
COc1ccccc1Oc1ccc(N(Cc2cccnc2)S(=O)(=O)CC(F)(F)F)cc1,inactive,
O=C(/C=C/c1ccc(O)cc1)N[C@@H](Cc1ccc(O)cc1)C(=O)O,inactive,
CC1=C(C)C(=O)OC(C(C)C2CCC3C4C5OC5C5(O)CC(OC6OC(CO)C(OC7OC(C)C(O)C(O)C7O)C(O)C6O)CC(O)C5(C)C4CCC23C)C1 (centres undefined),inactive,
C=C[C@H]1CN2CC[C@H]1C[C@@H]2C(O)c1ccnc2ccc(OC)cc12 (some centres undefined),inactive,
C=C[C@H]1C(O[C@@H]2O[C@H](CO)[C@@H](O)[C@H](O)[C@H]2O)OC=C2C(=O)N3CCc4c([nH]c5ccccc45)C3CC21 (some centres undefined),inactive,
O=C(O)/C=C/c1ccc(O)c(O[C@@H]2O[C@H](CO)[C@@H](O)[C@H](O)[C@H]2O)c1,inactive,
C=C(C(=O)O)C1CC(O)C2(C)CCCC(=C)C2C1 (centres undefined),inactive,
CC1CCC2(C(=O)O)CCC3(C)C(=CCC4C5(C)CCC(OC(=O)/C=C/c6ccccc6)C(C)(C)C5CCC43C)C2C1C (centres undefined),inactive,
C=C[C@H]1[C@H](O[C@@H]2O[C@H](CO)[C@@H](O)[C@H](O)[C@H]2O)OC=C(C(=O)OC)[C@H]1CC(=O)O,inactive,
CNC12CC3C[C@@](C)(C1)C[C@](C)(C3)C2,inactive,
COc1cccc2cc3c(c(O[C@@H]4O[C@H](CO[C@@H]5O[C@H](CO)[C@@H](O)[C@H](O)[C@H]5O)[C@@H](O)[C@H](O)[C@H]4O)c12)C(C)OC3=O (some centres undefined),inactive,
C/C(=C\CC[C@@H](C)[C@H]1CC(O)[C@@]2(C)C3CC[C@H]4C(C)(C)[C@@H](OC5OCC(O)C(O)C5OC5OC(CO)C(O)C(O)C5O)CC[C@@]45C[C@@]35CC(O)[C@]12C)C(=O)O (some centres undefined),inactive,
Cc1ccc(NC(=O)C(=O)NC2CC(C)(C)NC(C)(C)C2)cc1,inactive,
C=CC(C)(C)C12C=C(OC)C(=O)N3C(C(C)C)C(=O)NC31N(OC)c1ccccc12 (centres undefined),inactive,
O=S(=O)(NC1CCC(c2cc(F)ccc2F)(S(=O)(=O)c2ccc(Cl)cc2)CC1)C(F)(F)F (centres undefined),inactive,
CC(C)=CCC[C@](C)(O[C@@H]1O[C@H](CO)[C@@H](O)[C@H](O)[C@H]1O)[C@H]1CC[C@]2(C)[C@@H]1[C@H](O)CC1[C@@]3(C)CC[C@H](O)C(C)(C)C3[C@@H](O[C@@H]3O[C@H](CO)[C@@H](O)[C@H](O)[C@H]3O[C@@H]3OC[C@@H](O)[C@H](O)[C@H]3O)C[C@]12C (some centres undefined),,-5.13% [at 11.6 µM]
CC(=O)OC1CC2(C)C3=CCC4(C)C5C(O)C(O)C(C(C)C)C5(C)CCC4(C)C3CCC2C(C)(C)C1OC1OC(CO)C(O)C(O)C1O (centres undefined),inactive,

Structure (SMILES),Potency,"activity change, negative = cytotoxicity"
CC1(C)CCCC2(C)C1CC(=O)C13CC(CCC12)C(O)(CO)C3 (centres undefined),inactive,
CC1=CC(=O)C2(OC3OC(C)C(O)C(OC(=O)/C=C/c4ccccc4)C3O)C=COC(OC3OC(CO)C(O)C(O)C3O)C12 (centres undefined),inactive,
C=C(CO)C12OC1C1(C)C(=CC2=O)C(O)C(O)CC1C (centres undefined),inactive,
O=C(CCc1ccccc1)N1CCC(O)(Cn2cnc3cc(Cl)ccc3c2=O)CC1,inactive,
C=CC(C)(O)CC[C@H]1C(=C)CCC2[C@](C)(C(=O)O)CCC[C@@]21C (some centres undefined),inactive,
C=C1[C@H](OC(C)=O)[C@H]2[C@@H](OC(C)=O)[C@](C)(OC(C)=O)C[C@]2(OC(C)=O)C(=O)[C@H](C)/C=C/C(C)(C)C(=O)[C@H](OC(=O)C(C)CC)[C@H]1OC(C)=O (some centres undefined),inactive,
C=C(C(=O)O)C1CCC2(C)CCC(O)C(C)(O)C2C1 (centres undefined),inactive,
C[C@@H]1O[C@@H](OC[C@H]2O[C@@H](OC(CCCCc3ccc(O)cc3)CCc3ccc(O)cc3)[C@H](O)[C@@H](O)[C@@H]2O)[C@H](O)[C@H](O)[C@H]1O (some centres undefined),inactive,
COC(=O)c1ccc(OC(CO)C(O)c2ccc(O)c(OC)c2)c(OC)c1 (centres undefined),inactive,
C/C1=C\C[C@]2(C)C(=O)C(O)=C([C@H](C)CO)[C@H]2C/C=C(\C)[C@@H](O)CC/C(C)=C/CC1,inactive,
C=C(C)C1CCC2(C(=O)O)CCC3(C(=O)O)C(CCC4C5(C)CCC(O)C(C)(C(=O)O)C5CCC43C)C12 (centres undefined),inactive,
O=C(Nc1ccccc1-c1cn2c(CN3CCNCC3)csc2n1)c1ccc2ccccc2n1,inactive,
COc1c2c(c(CO)c3c1C(=O)OC3)OC1(C)CCC3(O)C(C)(C)OC(=O)CCC3(C)C1C2 (centres undefined),inactive,
CC(C)C(N)C(=O)OCCOCn1cnc2c(=O)[nH]c(N)nc21 (centres undefined),inactive,
O=C(Nc1ccc(S(=O)(=O)Nc2nccs2)cc1)C(c1ccccc1)c1ccccc1,inactive,
CN=C(N)NCCCCC/C=C(/C)CC(C)C1OC(=O)C(C)C(O)/C=C/C(C)C(O)CC(O)C(C)C(O)CCC(C)C(O)CC2(O)OC(CC(OC(=O)CC(=O)O)CC(O)CC(O)C(C)C(O)/C(C)=C/CCC1C)CC(O)C2O (centres undefined),,11.4% [at 11.6 µM]
CCOCCn1nc(CC)c2nc(N3CCC(C(=O)O)CC3)nc(Nc3cc(C)ccn3)c21,inactive,
CC1OC(OC2C(CO)OC(OCC3OC(OC(=O)C45CCC(C)(C)CC4C4=CCC6C7(C)CCC(OC8OC(CO)C(O)C(OC9OC(CO)C(O)C(O)C9O)C8O)C(C)(C)C7CCC6(C)C4(C)CC5)C(O)C(O)C3O)C(O)C2O)C(O)C(O)C1OC1OC(CO)C(O)C(O)C1O (centres undefined),,-0.229% [at 6.55 µM]
O=c1[nH]ccc2cc(OC3CCNCC3)ccc12,inactive,
